FH mod = Identification of activators of human fumarate hydratase by quantitative high-throughput screening; Fumarate hydratase, mitochondrial (Homo sapiens), P07954; FH coupled MDH/diaphorase resazurin fluorescence, 15 min; Potency, µM (doses to about 79.9 µM), for inactives: top-dose activity change, negative = inhibition, usual class: inhibitors; 54,000 compounds, 0.22% hits; also: potency is read from the fitted curve at half-maximal effect; % is scaled to controls: 0 for no effect and ±100 for the full control effect; the screen sought activators but most active calls are inhibition curves; nearly all actives have a fitted effect of over 45% in size
NTMT1 inh = Primary qHTS for Inhibitors of N-terminal methyltransferase 1 (NTMT1): MTaseGlo Assay; N-terminal Xaa-Pro-Lys N-methyltransferase 1 (Homo sapiens), Q9BV86; NTMT1 MTase-Glo SAH luminescence, purified enzyme; Potency, µM (top dose mostly 114 µM), for the others: top-dose activity change, negative = inhibition, actives largely listed as inhibitors; 59,000 compounds, 2.5% hits;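 also: potency is read from the fitted curve at half-maximal effect; plate controls were DMSO vehicle for no effect and no enzyme for full effect; nearly all actives have a fitted effect of over 65% in size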
Target sequence (Q9BV86 whole entry, looked up): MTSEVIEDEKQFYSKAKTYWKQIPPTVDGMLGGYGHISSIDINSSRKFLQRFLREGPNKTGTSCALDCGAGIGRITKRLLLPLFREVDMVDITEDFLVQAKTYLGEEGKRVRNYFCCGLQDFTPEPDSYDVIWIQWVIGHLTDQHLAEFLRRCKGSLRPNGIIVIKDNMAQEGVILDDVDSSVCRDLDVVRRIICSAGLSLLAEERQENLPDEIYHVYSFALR
Sfp qHTS opt = qHTS Assay for Inhibitos of Bacillus subtilis Sfp phosphopantetheinyl transferase (PPTase): Chemistry Optimization Followup; purified Sfp PPTase enzyme activity, qHTS; 230 compounds, 78% hits; Potency, µM (top dose mostly 114 µM), for the others: at the top dose activity change, negative = inhibition, usual class: inhibitors; shares compounds with NTMT1 inh
Bsub HM489 growth = qHTS for Inhibitos of Bacillus subtilis Sfp phosphopantetheinyl transferase (PPTase): Chemistry Optimization Followup in B. Subtilis HM489; shares compounds with NTMT1 inh; B. subtilis HM489 (acpS-) growth, BacTiter-Glo, 5 h; Potency, µM (titrated, usually from 114 µM), for the others: at the highest dose activity change, negative = inhibition, most hits filed as inhibitors; 220 compounds, 50% hits
Sfp PPTase gel = Gel-Based Assay for Inhibitos of Bacillus subtilis Sfp phosphopantetheinyl transferase (PPTase): Chemistry Optimization Followup; shares compounds with NTMT1 inh; purified Sfp PPTase, gel-based product detection; Potency, µM (doses to about 250 µM), without a hit: at the top dose activity change, negative = inhibition, most hits filed as inhibitors; 220 compounds, 54% hits; AID 540355, 2011
Sfp SAR2 = qHTS Assay for Inhibitors of Bacillus subtilis Sfp phosphopantetheinyl transferase (PPTase): SAR Round 2 | shares compounds with NTMT1 inh | purified Sfp enzyme, PPTase activity, qHTS | Potency, µM (titrated, usually from 57.1 µM), for the others: at the highest dose activity change, negative = inhibition, hits mostly inhibitors | 230 compounds, 87% hits
HSD17B4 inh = Extended Characterization of HPGD Inhibitors: Counterscreen Against HSD17b4. shares compounds with NTMT1 inh. purified HSD17B4, estradiol/NAD+, NADH fluorescence. Potency, µM (doses to about 57.1 µM), for inactives: at the top dose activity change, negative = inhibition, hits mostly inhibitors. 230 compounds, 10% hits. AID 743187, 2013
ALDH1A1 counter = Extended Characterization of HPGD Inhibitors: Counterscreen Against ALDH1A1; shares compounds with NTMT1 inh; recombinant ALDH1A1, NADH fluorescence, propionaldehyde/NAD+; Potency, µM (series often up to 57.1 µM), inactives show top-dose activity change, negative = inhibition, actives largely listed as inhibitors; 230 compounds, 93% hits; AID 743195, 2013
NNMT inh = Counterscreen qHTS for Inhibitors of N-terminal methyltransferase 1 (NTMT1): NNMT MTaseGlo assay. 120 compounds, 10% hits. Potency, µM (series often up to 57.1 µM), for inactives: at the highest dose activity, negative = inhibition, most hits filed as inhibitors. shares compounds with NTMT1 inh. NNMT MTase-Glo luminescence, SAH detection
* marks the source's active call; other numbers are inactive results; u = inconclusive; x = no result shown; ! = a repeat was not active; [ ] = remark or other dose. This excerpt belongs to a sample that is enriched for hits. Calls follow the shape of the dose curve; as a rule, active = well fitted curve in the direction sought with a large enough effect; inconclusive = small, poorly fitted or top-dose-only effect, or another doubt; inactive = no such curve, though single readings can be large; an effect the other way counts as inactive or inconclusive.

SMILES	FH mod	NTMT1 inh	Sfp qHTS opt	Bsub HM489 growth	Sfp PPTase gel	Sfp SAR2	HSD17B4 inh	ALDH1A1 counter	NNMT inh
COc1ccc(-c2ccc3ncc4c(c3c2)n(-c2ccc(N3CCNCC3)c(C(F)(F)F)c2)c(=O)n4C)cn1	u	16µM*!	x	x	x	x	x	x	-18%
CC(C)(C)c1ccc(C(=O)Nc2ccc(-c3nc4ccccc4[nH]3)cc2)cc1	x	5%	x	x	x	x	x	x	x
CC1(C)CCCC2(C)c3c4c(c(=O)oc(=O)c3=CCC12)=CCC1C(C)(C)CCCC41C (centres undefined)	1%[53.3 µM]	16%[29.8 µM]	x	x	x	x	x	x	x
CC(C)c1cc2c(c(O)c1O)[C@@]13CCCC(C)(C)[C@@H]1[C@H](OC3=O)C2=O	u	-10%[29.8 µM]	x	x	x	x	x	x	u
Cc1cc(C)nc(NC(=S)N2CCN(c3nncs3)CC2)c1	x	-25%[57.5 µM]	13µM*	u	32µM*	2.3µM*	0%	22µM*	x
CCOc1cc2ncc(C#N)c(Nc3ccc(F)c(Cl)c3)c2cc1NC(=O)/C=C/CN(C)C	-29%	1.1µM*	x	x	x	x	x	x	16µM*
Cc1cc(O)c(-c2ccc([C@@H](C)CN(C)C)cc2)c2c1[nH]c(=O)c1sccc12	u	25µM*	x	x	x	x	x	x	u
